Common to all, as to experiment: NCI-60 one-dose screen, 48 h (100 = growth as untreated, 0 = no growth, -100 = all killed)
Common to all, as to conditions: 10 µM unless noted

Experiment [1] relates to HCT-15 colon.
Experiment [2] relates to HT29 colon.
Experiment [3] relates to SNB-75 CNS.
Experiment [4] relates to SNB-19 CNS.
Experiment [5] relates to U251 CNS.
Experiment [6] deals with PC-3 prostate.
For experiment [7], the system named is SK-MEL-5 melanoma.
Experiment [8] concerns UACC-62 melanoma.
Experiment [9] deals with LOX IMVI melanoma.
In experiment [10] the test system is SK-MEL-28 melanoma.
In experiment [11] the test system is SK-MEL-2 melanoma.
Experiment [12] relates to EKVX NSCLC.
For experiment [13], the system named is SN12C renal.
In experiment [14] the test system is UO-31 renal.
Experiment [15] deals with TK-10 renal.
The subject of experiment [16] is ACHN renal.
The test system of experiment [17] is CAKI-1 renal.
Experiment [18] concerns A498 renal.
For experiment [19], the system named is MOLT-4 leukemia.
Experiment [20] concerns CCRF-CEM leukemia.

Structures are written as SMILES. The panel holds about 83,000 compounds, 20% with a hit somewhere; the sample as a whole holds those more often.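 In brief: 96-well plates, 48 h treatment, single concentration, percent growth endpoint.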 Values without a mark were called inactive. Activity calls are given as the source filed them. Rule for the calls: active = growth percent below 10; inactive = the rest.

As to `CCCCCCCCCCCCCCCCCCOc1cccc(CCOP(=O)(O)OCC[N+](C)(C)C)c1`, the growth is 87% in experiment [1]; 73.7% in [2]; 83.1% in [3]; 83.6% in experiment [4]; 67.7% in experiment [5]; 2.55% (active) in experiment [6]. Moreover, the growth in experiment [7] was 91.1%; in experiment [8], 85.2%; in [9], 77.3%; in [10], 94.2%; in experiment [11], 90.4%; in experiment [12], 97%. The growth in experiment [13] was 91.1%; in experiment [14], 91.5%; in experiment [15], 36.5%; in experiment [16] it was 95.8%; in experiment [17] it was 55.3%; in [18], 99.2%. In addition, the growth in experiment [19] was 104%.
For the molecule `O=C(NCCc1c[nH]c2ccccc12)C1Cc2ccccc2CN1C(=O)c1ccco1` (configuration not stated), the growth in [1] was 111%; in experiment [2] it was 114%; in experiment [3] it was 106%; in experiment [4], 112%; in [5], 98.5%; in experiment [6] it was 96.9%. The growth was 95.6% in [7]; 93.4% in experiment [8]; 94.9% in experiment [9]; 116% in [10]; 69.5% in experiment [11]; 102% in experiment [12]. Moreover, the growth in experiment [13] was 111%; in experiment [14], 53.5%; in [15] it was 110%; in [16] it was 96.6%; in experiment [17], 107%; in experiment [20] it was 81.2%. In addition, the growth in [19] is 77.1%.
On to `Cc1sc2nc(CSc3nnc(-c4ccco4)o3)[nH]c(=O)c2c1C`, for which the growth in [1] is 90.7%; in [2] it was 118%; in [3] it was 108%; in experiment [4] it was 106%; in [5], 88%; in experiment [6], 102%. For the same molecule, the growth was 97.5% in [7]; 108% in [8]; 99.2% in experiment [9]; 110% in experiment [10]; 96.4% in experiment [11]; 110% in [12]. Also, the growth is 114% in [13]; 106% in experiment [14]; 189% in [15]; 93.8% in experiment [16]; 99.9% in experiment [17]; 110% in experiment [18]. Moreover, the growth in experiment [19] is 48.7%.
In the case of `CCN1C(=O)N(CC)C2C1NN=c1s/c(=C\c3cccc(F)c3)c(=O)n12` (configuration not stated), the growth in experiment [1] was 15.7%; in experiment [2], 10.4%; in [3], 6.61% (active); in [4] it was 34.6%; in experiment [5] it was 29.4%; in experiment [6], 24.7%. The growth in experiment [7] is -30.7% (active); in [8] it was 33.3%; in experiment [9], 24.4%; in [10], 57.8%; in experiment [11], 51.5%; in [12], 64.3%. Also, the growth is 31.5% in experiment [13]; 50.8% in experiment [14]; 61.8% in [15]; 29.1% in experiment [16]; 40.8% in experiment [17]; -15.3% (active) in experiment [18]. Besides, the growth in experiment [19] was 19.1%.
For the molecule `CCN1C(=O)N(CC)C2C1NN=c1s/c(=C\c3ccccn3)c(=O)n12` (configuration not stated), the growth was 33.5% in experiment [1]; 6.69% (active) in experiment [2]; -24.4% (active) in [3]; 34.1% in experiment [4]; 28.3% in experiment [5]; 24.4% in experiment [6]. Also, the growth was 5.18% (active) in experiment [7]; 39.8% in experiment [8]; 42.6% in experiment [9]; 57.3% in [10]; 39.9% in [11]; 61.7% in [12]. Further, the growth was 40.7% in experiment [13]; 43.8% in experiment [14]; 51.2% in experiment [15]; 43.4% in experiment [16]; 30.2% in experiment [17]; -29.2% (active) in [18]. Also, the growth in experiment [19] is 42.5%.
As to `COc1cccc2cc(-c3cc4ccccc4[nH]3)c(=NC(=O)c3ccc(Cl)cc3)oc12`, the growth in experiment [1] is 43.3%; in [2], 64.4%; in [3], 5.92% (active); in [4], 53.5%; in experiment [5], 43.9%; in experiment [6], 38.5%. The growth in experiment [7] was 81.7%; in experiment [8] it was 73.8%; in experiment [9] it was 75.5%; in experiment [10], 82.2%; in experiment [11] it was 83.3%; in experiment [12], 77.9%. In addition, the growth is 83.8% in [13]; 58.4% in experiment [14]; 96.6% in experiment [15]; 51.5% in [16]; 53.8% in experiment [17]; 64.9% in experiment [18]. Moreover, in experiment [19], the growth is 61.5%.
`C#CCN1C(=O)/C(=c2\sc3n(c2=O)NC2C(N=3)N(CC)C(=O)N2CC)c2ccccc21` (configuration not stated): the growth in experiment [1] is 43.8%; in experiment [2], 26.2%; in [3] it was 14.2%; in experiment [4], 89.1%; in experiment [5] it was 94.4%; in experiment [6], 47.5%. In addition, the growth in experiment [7] is 53%; in experiment [8], 54.1%; in experiment [9] it was 60.3%; in experiment [10], 57.3%; in experiment [11], 91.3%; in experiment [12] it was 69.7%. Besides, the growth is 71% in [13]; 47.9% in experiment [14]; 96.5% in experiment [15]; 54.4% in experiment [16]; 30.1% in experiment [17]; 36.8% in experiment [18]. Moreover, the growth in [19] is 68.5%.
`CCCCCCCC/C=C\CCCCCCCCOc1ccccc1CCOP(=O)(O)OCC[N+](C)(C)C`: the growth was 46.7% in experiment [1]; 10.9% in experiment [2]; 55.4% in experiment [3]; 20.1% in [4]; 13.3% in experiment [5]; 0.679% (active) in experiment [6]. Further, the growth was 69.5% in [7]; 54.2% in [8]; 60.6% in experiment [9]; 89.1% in experiment [10]; 84.6% in experiment [11]; 91.7% in experiment [12]. Moreover, the growth was 70.1% in [13]; 65% in experiment [14]; 1.11% (active) in experiment [15]; 80.6% in experiment [16]; 26.9% in experiment [17]; 82.7% in experiment [18]. For the same molecule, in [19], the growth is 11.5%.

For the origin of these results see PubChem BioAssay (NCI).
